Source: PubChem BioAssay AID2289 (National Center for Advancing Translational Sciences (NCATS), 2010)
Out of some 340,000 compounds screened, about 3,300 (0.97%) were called active. Inconclusive results (about 9%) are left out. Calls come from the whole dose curve; as a rule, active = well fitted inhibition curve with a large enough effect; inconclusive = small, poorly fitted or top-dose-only effect, or effect the other way; inactive = flat fitted curve, though single readings scatter. The list shows a part of the results.

Test: qHTS Assay for Modulators of miRNAs and/or Inhibitors of miR-21; note: nearly all actives have a fitted effect of over 55% in size
Details: HeLa miR-21-FLuc reporter, luciferase luminescence, 48 h; actives lower the signal
How it was run: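 Luminescence from a firefly luciferase reporter carrying a miR-21 binding site downstream, stably expressed under a CMV promoter in HeLa cells that make miR-21 endogenously, reports miRNA modulation after 48 h compound exposure up to approximately 40uM final.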
Potency is the fitted concentration of half-maximal effect.

Potency, active:
O=c1c(Br)c(N2CCCC2)cnn1-c1ccccc1 1.85 µM
CCCCOC(=O)Nc1ccc(N2CCOCC2)cc1 7.36 µM
Cc1c(C(=O)OC(C)C)sc(N)c1C(=O)OC(C)C 6.56 µM
O=C(NC1CCCC1)c1cc(-c2ccc(Cl)cc2Cl)on1 5.21 µM
COc1ccccc1/C=C/C1=NC(=C\N(C)C)/C(=O)O1 14.7 µM
Cc1ccc2oc(C(=O)N3CCCCCC3)c(C)c2c1 6.56 µM
CNc1oc(/C=C/c2cccc(OC)c2)nc1C#N 2.93 µM
CCCc1cc(=O)n2[nH]c(-c3ccccc3)cc2n1 4.14 µM
CC(=O)c1sc(NC(=O)c2ccc(C)c(C)c2)nc1C 0.585 µM
S=C1c2ccccc2CN1c1ccccc1 9.27 µM
Cc1nn(C)cc1/C=C/C(=O)c1ccc(O)cc1 13.1 µM
CCOC(=O)N/N=C/C(Cl)=C/c1ccccc1 10.4 µM
COCC1CCN(C(=O)c2cc(COc3cc(C)c(Cl)c(C)c3)on2)C1 (configuration not stated) 13.1 µM
Cc1cc(Cl)c2oc(C(=O)N(C)C(C)c3ccccn3)c(C)c2c1 (configuration not stated) 14.7 µM
CCOc1ccc(N=C/C=C/c2ccccc2)c(O)c1 3.29 µM
COC(=O)Nc1ccc2c(c1)ncn2C1CCCCC1 18.5 µM
CNc1oc(-c2ccc(Cl)cc2)nc1C#N 3.29 µM
NC(=O)c1cnn(-c2ccc3ccccc3c2)c1N 16.5 µM
CC1CCN(c2nc3ccc(C(=O)NCCCN4CCCCC4)cc3s2)CC1 0.0927 µM
CCc1cc2cc(C(=O)Nc3ccc(F)cc3)sc2s1 1.65 µM
Cc1ccc(OC(=O)c2cccc(S(=O)(=O)N3CCCC3)c2)c(-n2nc3ccccc3n2)c1 2.61 µM
O=C(NNC(=S)Nc1ccccc1)c1ccc(O)cc1 7.36 µM
Cc1cc(CC(C)C)n(-c2nc3ccccc3c(=O)n2OCC(=O)N(C)C)n1 18.5 µM
Cc1nc(COC(=O)c2c(C)nn(-c3ccccc3)c2C)cs1 16.5 µM
O=C(Nc1ccn(Cc2ccccc2)n1)c1n[nH]c([N+](=O)[O-])c1Cl 2.07 µM
Cc1ccc(-c2nnc(SCc3ccccc3)o2)cc1 2.93 µM
O=C(CSc1ccccc1)N1CCc2ccccc21 3.29 µM
Cc1ccc(C2=N/C(=C/N3CCOCC3)C(=O)O2)cc1 6.56 µM
Cc1nn(-c2ccccc2)c(N)c1-c1ccccc1 6.56 µM
O=C(OCc1csc(-c2ccccc2)n1)c1ccc(O)cc1 14.7 µM
Cc1cc(N(CCO)CCO)ccc1N=Nc1cc(F)ccc1F 9.27 µM
Cc1ccc(/C=N/Nc2ncc(Cl)cc2Cl)s1 3.69 µM
COc1cccc2cc(-c3nnc(Nc4c(F)cccc4F)s3)c(=O)oc12 1.04 µM
CCN1CCC2(CC1)Oc1c(OC)cccc1C1CC(c3cccnc3)=NN12 (configuration not stated) 11.7 µM
Cc1ccc2nc(-c3ccc(NS(=O)(=O)c4ccc(F)cc4)cc3)sc2c1 6.56 µM
O=C(Cn1cnc2ccccc2c1=O)c1ccc(Br)cc1 5.21 µM
N#CC1CC(c2ccccc2)=NN1c1ccccc1[N+](=O)[O-] (configuration not stated) 5.85 µM
O=C(/C=C\Nc1ccc(Br)cc1)c1cccnc1 1.31 µM
CC(=O)c1sc2nc(-c3ccco3)ccc2c1N 14.7 µM
O=C(NNC(=S)Nc1ccccc1)c1ccc2ncccc2c1 8.26 µM
CC(C)c1ccc(N(C(=O)c2ccco2)C(C(=O)NC2CCCC2)c2ccncc2)cc1 (configuration not stated) 6.56 µM
NC(=O)c1ccccc1OCc1nc2ccccc2s1 1.47 µM
Cc1cc(OCc2nc3ccccc3s2)ccc1N 1.17 µM
O=C(O)c1ccccc1OCc1nc2ccccc2s1 3.29 µM
OCc1cc(Br)ccc1OCc1nc2ccccc2s1 1.65 µM
O=C(NCCO)c1ccc2c3n(nc2c1)-c1ccc(Cl)cc1CO3 9.27 µM
Cc1ccc2c(c1)COc1c3ccc(C(=O)NCCO)cc3nn1-2 5.21 µM
CC(C)[C@@H](CO)NC(=O)c1ccc2c3n(nc2c1)-c1ccc(Cl)cc1CO3 1.85 µM
O=C(Nc1sc2c(c1C(=O)NCc1ccco1)CCCC2)c1cc(=O)c2ccccc2o1 5.85 µM
Cc1nnc(CN(C)C(=O)c2cc(COc3ccc(F)cc3Cl)on2)o1 13.1 µM
COc1ccc(OCc2cc(C(=O)N(C)Cc3nnc(C)o3)no2)c(Cl)c1 14.7 µM
Cc1cc(CN(C)C(=O)c2cc(COc3ccc(F)cc3Cl)on2)n[nH]1 10.4 µM
O=[N+]([O-])c1cccc(-c2ccc(C(=S)N3CCOCC3)o2)c1 1.04 µM
N#CCCN1CCN(C(=S)c2ccc(-c3cccc(Cl)c3)o2)CC1 13.1 µM
S=C(c1ccc(-c2cccc(Cl)c2)o1)N1CCCCC1 1.31 µM
S=C(c1ccc(-c2ccc(Cl)c(Cl)c2)o1)N1CCOCC1 1.47 µM
S=C(c1ccc(-c2cccc(Cl)c2)o1)N1CCOCC1 3.69 µM
COCCN=C1NN=C(c2ccc(C)c([N+](=O)[O-])c2)CS1 4.14 µM
C=C(C)CSc1nncn1/N=C/c1ccc(OC)cc1 11.7 µM
C=CCSc1nncn1/N=C/c1ccc(OC)cc1 2.61 µM
Cn1cccc1-c1nc2ccc([N+](=O)[O-])cc2[nH]1 2.07 µM
O=[N+]([O-])c1ccc2nc(-c3ccncc3)[nH]c2c1 18.5 µM
Fc1cc2nc(-c3ccncc3)[nH]c2cc1F 16.5 µM
COc1cc(OC)cc(C(=O)Nc2ccc3nc4n(c(=O)c3c2)CCCCC4)c1 2.33 µM
Cc1ccc(CNC(=O)c2ccc3c(c2)nc2n3CCCC2)cc1 18.5 µM
CC1CCn2c(nc3cc(C(=O)NCc4ccccc4)ccc32)C1 (configuration not stated) 7.36 µM
COc1ccc(-c2cc3nc4n(c(=O)c3s2)CCCCC4)cc1 0.369 µM
